Test results reported in PubChem BioAssay (EPA / NIEHS).
Activity calls are given as the source filed them. How the source made its calls: active means hit-call score of the fitted dose curve at least 0.9, where 1 is the maximum; inactive means score below 0.9.

Key:
[1] = target: Bile acid receptor (Homo sapiens) (UniProt Q96RI1); experiment: ATG_IR1_CIS: Attagene CIS-FACTORIAL HepG2 Assay for human Nuclear Receptor Subfamily 1 Group H Member 4 (NR1H4), IR1 submotif (AID 2282946); conditions: IR1 reporter transcription, actives raise or lower the signal
Bile acid receptor (Homo sapiens), sequence (Q96RI1 whole entry, looked up, the tested form may be a part): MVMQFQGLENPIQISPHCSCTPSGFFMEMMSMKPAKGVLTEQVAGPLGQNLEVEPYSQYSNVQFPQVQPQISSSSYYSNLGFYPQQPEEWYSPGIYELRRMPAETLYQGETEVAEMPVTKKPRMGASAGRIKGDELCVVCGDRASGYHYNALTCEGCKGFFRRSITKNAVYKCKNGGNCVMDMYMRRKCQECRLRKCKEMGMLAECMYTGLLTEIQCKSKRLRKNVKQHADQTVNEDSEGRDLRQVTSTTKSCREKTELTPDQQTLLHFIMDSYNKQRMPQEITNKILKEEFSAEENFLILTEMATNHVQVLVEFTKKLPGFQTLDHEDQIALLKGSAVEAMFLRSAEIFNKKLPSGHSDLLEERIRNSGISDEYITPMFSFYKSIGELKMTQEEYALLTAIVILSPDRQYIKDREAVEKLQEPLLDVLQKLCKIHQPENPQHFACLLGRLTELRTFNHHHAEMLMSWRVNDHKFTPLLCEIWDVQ
In short: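 Cells (human HepG2) carry transiently transfected cis-promoter reporter transcription units. Compounds are incubated 24 h, total RNA is reverse-transcribed and amplified, and labelled fragments are resolved by capillary electrophoresis. Curves use DMSO as baseline.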

[2] = ATG_ISRE_CIS: Attagene CIS-FACTORIAL HepG2 Assay for human Interferon Regulatory Factor 1 (IRF1) binding to an Interferon-Stimulated Response Element (ISRE) (AID 2282948); conditions: HepG2 ISRE cis-reporter (Attagene), mRNA transcription readout; actives raise or lower the signal
In short: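 Cell-based cis-reporter assay; HepG2; 24 h exposure; reporter mRNA by RT-PCR plus capillary electrophoresis fluorescence; activity in either direction scored relative to DMSO.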

[3] = ATG_M_32_CIS: Attagene CIS-FACTORIAL HepG2 Assay for M32 Transcription Factor (Internal Marker) (AID 2282949); conditions: HepG2 Attagene cis-factorial M32 reporter, mRNA; actives raise or lower the signal;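 further: background control marker of the multiplexed CIS panel rather than a real target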
In short: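 Fluorescent capillary electrophoresis peaks of HpaI-digested, FAM-labelled RT-PCR reporter products give the signal. Source: transiently transfected human liver HepG2 cells, 24 h after chemical dosing; bidirectional fitting against DMSO.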

[4] = ATG_M_06_CIS: Attagene CIS-FACTORIAL HepG2 Assay for M06 Transcription Factor (Internal Marker) (AID 2282950); conditions: HepG2 Attagene CIS-FACTORIAL M06 internal marker reporter; actives raise or lower the signal
In short: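 Steps: transfect HepG2 with multiplexed cis-element reporter constructs; dose chemical 24 h; extract RNA with DNase treatment; reverse-transcribe, PCR-amplify, 6-FAM label, HpaI digest; separate fragments by capillary electrophoresis. Activity fitted both directions versus DMSO.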

[5] = target: Hepatocyte nuclear factor 6 (Homo sapiens) (UniProt Q9UBC0); experiment: ATG_HNF6_CIS: Attagene CIS-FACTORIAL HepG2 Assay for human Hepatocyte Nuclear Factor 6 (HNF6) (AID 2282952); conditions: HepG2 Attagene cis-factorial HNF6 reporter transcription; actives raise or lower the signal
Hepatocyte nuclear factor 6 (Homo sapiens), sequence (Q9UBC0 whole entry, looked up, the tested form may be a part): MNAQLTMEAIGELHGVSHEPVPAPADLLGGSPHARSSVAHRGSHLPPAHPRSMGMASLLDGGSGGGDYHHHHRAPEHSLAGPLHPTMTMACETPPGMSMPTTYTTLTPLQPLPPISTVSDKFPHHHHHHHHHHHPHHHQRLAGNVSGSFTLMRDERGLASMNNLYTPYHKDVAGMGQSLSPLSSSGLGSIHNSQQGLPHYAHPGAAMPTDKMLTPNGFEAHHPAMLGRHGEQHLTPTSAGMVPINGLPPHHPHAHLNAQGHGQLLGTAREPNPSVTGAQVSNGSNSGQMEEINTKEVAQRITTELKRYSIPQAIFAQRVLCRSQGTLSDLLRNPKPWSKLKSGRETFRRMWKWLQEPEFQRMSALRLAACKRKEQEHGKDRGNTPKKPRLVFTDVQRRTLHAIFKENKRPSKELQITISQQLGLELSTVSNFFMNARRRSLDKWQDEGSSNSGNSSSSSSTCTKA
In short: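 Reporter mRNA induction or loss in HepG2 after 24 h exposure; transient cis-MRTU transfection; fragments quantified by capillary electrophoresis; bidirectional analysis, DMSO as negative control.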

[6] = target: Heat shock factor protein 1 (Homo sapiens) (UniProt Q00613); experiment: ATG_HSE_CIS: Attagene CIS-FACTORIAL HepG2 Assay for human Heat Shock Transcription Factor 1 (HSE) (AID 2282953); conditions: HepG2 HSE cis-reporter, Attagene RNA transcription; actives raise or lower the signal
Heat shock factor protein 1 (Homo sapiens), sequence (Q00613 whole entry, looked up, the tested form may be a part): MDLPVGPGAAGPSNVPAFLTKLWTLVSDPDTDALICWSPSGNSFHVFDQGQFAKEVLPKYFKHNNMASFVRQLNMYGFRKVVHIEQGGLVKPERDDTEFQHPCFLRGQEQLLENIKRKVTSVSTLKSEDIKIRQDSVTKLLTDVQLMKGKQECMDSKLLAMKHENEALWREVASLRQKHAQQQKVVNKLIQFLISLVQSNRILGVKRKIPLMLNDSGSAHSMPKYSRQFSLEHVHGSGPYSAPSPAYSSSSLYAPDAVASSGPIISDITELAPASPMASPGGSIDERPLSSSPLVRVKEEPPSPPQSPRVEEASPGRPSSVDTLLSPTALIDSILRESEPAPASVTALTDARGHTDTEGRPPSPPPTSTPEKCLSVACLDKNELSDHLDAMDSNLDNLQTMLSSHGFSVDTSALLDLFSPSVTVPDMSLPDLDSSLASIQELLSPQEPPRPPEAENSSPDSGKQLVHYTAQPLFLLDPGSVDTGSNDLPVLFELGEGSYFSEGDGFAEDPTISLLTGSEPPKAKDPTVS
In short: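 Cells were transfected with cis-element-driven reporter constructs, dosed for 24 h, then total RNA was reverse-transcribed and reporter cDNA amplified, FAM-labelled and digested with HpaI. Fragments were resolved by capillary electrophoresis; gain or loss was fitted against DMSO.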

[7] = ATG_MRE_CIS: Attagene CIS-FACTORIAL HepG2 Assay for human Metal Responsive Element (MRE) (AID 2282954); conditions: HepG2 MRE cis-reporter transcription, Attagene multiplex; actives raise or lower the signal
In short: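 Transient MRTU transfection of HepG2 (FuGene 6); 24 h dosing; total RNA → oligo(dT) RT, PCR, 6-FAM primer extension, HpaI cut, CE. Bidirectional fit vs DMSO.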

[8] = target: Hypoxia-inducible factor 1-alpha (Homo sapiens) (UniProt Q16665); experiment: ATG_HIF1a_CIS: Attagene CIS-FACTORIAL HepG2 Assay for human Hypoxia Inducible Factor 1 (HIF1A) (AID 2282951); conditions: HepG2 Attagene cis-factorial HIF1a reporter transcription; actives raise or lower the signal
Hypoxia-inducible factor 1-alpha (Homo sapiens), sequence (Q16665 whole entry, looked up): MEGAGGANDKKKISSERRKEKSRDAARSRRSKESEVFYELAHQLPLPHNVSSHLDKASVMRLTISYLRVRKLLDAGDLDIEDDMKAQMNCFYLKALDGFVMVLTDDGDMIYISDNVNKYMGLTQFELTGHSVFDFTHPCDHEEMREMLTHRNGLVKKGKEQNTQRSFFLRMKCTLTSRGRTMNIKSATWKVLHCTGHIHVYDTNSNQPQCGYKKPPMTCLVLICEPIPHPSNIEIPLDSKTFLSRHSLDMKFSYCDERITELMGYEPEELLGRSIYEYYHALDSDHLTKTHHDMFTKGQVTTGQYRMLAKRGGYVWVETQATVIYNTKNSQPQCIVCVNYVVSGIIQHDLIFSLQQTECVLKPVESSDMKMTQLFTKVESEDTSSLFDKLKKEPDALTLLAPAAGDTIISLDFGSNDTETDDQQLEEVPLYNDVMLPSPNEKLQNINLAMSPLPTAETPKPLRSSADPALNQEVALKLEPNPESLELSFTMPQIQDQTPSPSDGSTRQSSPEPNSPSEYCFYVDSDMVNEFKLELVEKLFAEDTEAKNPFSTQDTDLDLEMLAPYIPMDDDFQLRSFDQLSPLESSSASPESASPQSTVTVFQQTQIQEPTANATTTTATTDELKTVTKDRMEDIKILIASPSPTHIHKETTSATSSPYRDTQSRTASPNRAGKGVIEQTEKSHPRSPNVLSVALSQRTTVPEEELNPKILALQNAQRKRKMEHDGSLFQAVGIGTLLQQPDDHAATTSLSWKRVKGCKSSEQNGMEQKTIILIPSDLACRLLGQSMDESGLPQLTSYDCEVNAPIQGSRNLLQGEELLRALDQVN
In short: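 Dosed 24 h, transfected HepG2 cells yielded total RNA whose reporter transcripts were RT-PCR-amplified and sized by capillary electrophoresis using fluorescent labelling; DMSO defined baseline, with gain and loss of signal both fitted.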

[9] = ATG_PBREM_CIS: Attagene CIS-FACTORIAL HepG2 Assay for human Phenobarbital-responsive Enhancer Module (PBREM) (AID 2282955); conditions: HepG2 PBREM cis-reporter, Attagene multiplexed transcription; actives raise or lower the signal
In short: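 Transfected liver-derived HepG2 cells exposed 24 h; PBREM reporter transcript quantified via RT-PCR and capillary electrophoresis, with activity in either direction referenced to DMSO.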

[10] = ATG_GRE_CIS: Attagene CIS-FACTORIAL HepG2 Assay for human Glucocorticoid Response Elements (GRE) (AID 2282947); conditions: HepG2 GRE cis-reporter, Attagene multiplex mRNA; actives raise or lower the signal
In short: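 Transient MRTU transfection of human HepG2 liver cells; cis-regulated reporters report endogenous factors. 24 h dosing → RNA isolation → RT-PCR → 6-FAM primer extension → HpaI cut → CE fragment analysis. Bidirectional fit, DMSO negative control.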

Measured: AC50

OC1C(O)C(O)C(O)C(O)C1O (configuration not stated)
not listed: [8] | [9] | [10]
inactive: all other assays above

O=Nc1ccc(Nc2ccccc2)cc1
inactive: [3]
active: [1] 13.7 µM | [2] 25.4 µM | [8] 33.4 µM | [5] 25.2 µM | [7] 20 µM | [9] 59.3 µM

CN(C)CCOCCN(C)C
not listed: [9] | [10]
inactive: all other assays above

CC(=O)Nc1ccccc1O
not listed: [9] | [10]
inactive: all other assays above

CCc1c(C)cc(N)c(CC)c1N
not listed: [10]
inactive: all other assays above

CCCC/C=C\CCCCCCCCCC=O
not listed: [10]
inactive: all other assays above

C=C[Si](OCC)(OCC)OCC
not listed: [1] | [9]
inactive: all other assays above

CC1COc2ccccc2N1C(=O)C(Cl)Cl (configuration not stated)
active: [2] 100 µM | [7] 62.1 µM
not listed: [1]
inactive: all other assays above

O=C(Oc1ccccc1)c1ccc(O)cc1
active: [8] 176 µM
not listed: [1] | [9]
inactive: all other assays above

C=C(C)C(=O)NCCCN(C)C
not listed: [1] | [9]
inactive: all other assays above

CCOc1ccccc1OCC
not listed: [1] | [9]
inactive: all other assays above

C=CCOc1nc(OCC=C)nc(OCC=C)n1
not listed: [1] | [9]
inactive: all other assays above
